Screens from PubChem.
Tg IFNy HTS: inhibitors of Toxoplasma gondii growth with IFN-gamma. 3.8% of 69,000 active. AID 1259416. activity change, negative = inhibition, % (test concentration not listed). Toxoplasma gondii growth in IFN-gamma-treated host cells; active compounds read low; in the data active = activity change below about -70%, passing the limit was not always enough;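 also: host cells are HeLa cells infected with Toxoplasma gondii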
* hit, by the source's call; i = inactive; ! = a repeat was not active. Shown is part of a subset that was picked to be rich in hits.

SMILES	Tg IFNy HTS
Cc1onc(-c2c(Cl)cccc2Cl)c1C(=O)NC(=S)Nc1ccccc1	-73*
COc1ccc(S(=O)(=O)Nc2ccc3c(c2)C(=O)N([C@@H](C)CO)C[C@H](C)[C@@H](CN(C)Cc2ccc(C(F)(F)F)cc2)OCCCC[C@H](C)O3)cc1	-129*
Cc1cc2nnc(-c3ccc(C(F)(F)F)cc3)n2[nH]1	64
C[C@@H]1CN([C@@H](C)CO)C(=O)c2cc(NC(=O)C3CCCCC3)ccc2O[C@@H](C)CCCCO[C@@H]1CN(C)C(=O)CCC(F)(F)F	134
CN1CCN(C(=O)c2cc3c(c(-c4cccc(Br)c4)n2)[C@@H](CCO)N([S@](=O)C(C)(C)C)C3)CC1	-15
O=C(CCC1CCCC1)N1CCC2(CC1)Nc1ccc(Cl)cc1-n1cccc12	57
Cc1nc(C)c(-c2ccnc(C34CC5CC(CC(C5)C3)C4)n2)o1	-25
C[C@H]1CN([C@@H](C)CO)C(=O)c2ccccc2-c2ccccc2CO[C@H]1CN(C)C(=O)NC1CCCCC1	14
O=C(Nc1ccccc1C(=O)NCc1cccnc1)c1cc2ccccc2o1	-35
CCCc1nc2ccccc2n1CC(O)COc1ccc(NC(C)=O)cc1 (centres undefined)	-25
Cc1c(C#N)c(N)n(Cc2c(Cl)cccc2Cl)c1C	74
CC(C)C(=O)NCC1CCC(c2c(C(=O)N(C)C)sc3ncccc23)CC1 (centres undefined)	12
CN(C)CCCc1cc(C(=O)Nc2ccc(-c3ccncc3)cc2)ccc1O	-12
COc1ccc(C(=O)Nc2sc3c(c2C(=O)NC2CCS(=O)(=O)C2)CCCC3)cc1 (centres undefined)	-28
COc1ccc(CCC(=O)N2CCC3(CC2)Nc2ccc(Cl)cc2-n2cccc23)cc1	-97*
O=C(c1cccc(F)c1)N1CCc2c([nH]c3ccccc23)C1c1ccc(Cl)cc1 (centres undefined)	-53
Cc1nnc(CN2CCCCC2c2nc3ccc(F)cc3[nH]2)s1 (centres undefined)	21
O=S1(=O)CCN(Cc2ccc(NS(=O)(=O)c3ccc(Cl)cc3)cc2)CC1	-92*
c1csc(CN2C[C@H]3OCCN(CCN4CCCC4)[C@H]3C2)c1	133
COc1ccc(-c2nc3ccc(C4=NNC(=O)CC4C)cc3[nH]2)cc1 (centres undefined)	29
C[C@@H]1CCCCO[C@H](CN(C)S(=O)(=O)c2cn(C)cn2)[C@@H](C)CN([C@H](C)CO)C(=O)c2cc(NC(=O)Nc3cccc4ccccc34)ccc2O1	i
CCN(CC)c1ncnc2c1cnn2CC(=O)NC(C)C	215
Cc1cc(C)c2c(n1)sc1c3ccccc3c(N)nc12	-102*
COc1ccc(-n2cccn2)c(CN2CCC(n3nc(C)cc3C)C2)c1 (centres undefined)	-5
CCCC(=O)N1CC2(CN(C(=O)NC(C)C)C2)c2c([nH]c3cc(OC)ccc23)[C@H]1CO	249
SMILES	Tg IFNy HTS
CC(C)Cc1cc(CN2CC(C(=O)O)CC2=O)on1 (centres undefined)	-7
C[C@@H]1CN([C@H](C)CO)S(=O)(=O)c2ccc(C#CCC3CCCC3)cc2O[C@@H]1CN(C)C(=O)c1cnccn1	-69
CCOc1ccc(-c2nc(CSc3nc4c(=O)[nH]cnc4n3-c3ccccc3)c(C)o2)cc1OC	-22
CC(=O)N1C[C@H]2[C@@H](c3ccccc31)[C@@H](CO)N2Cc1ccc(Cl)cc1	-6
O=S(=O)(Cc1ccc(Cl)cc1)CC(O)COc1ccc(F)cc1 (centres undefined)	19
CC1(C(=O)O)CC(N2CCCC2)CCN1C(=O)CCc1ccccc1 (centres undefined)	4
COC(=O)c1ccc2c(c1)N(Cc1nc(-c3ccc(OC)cc3)oc1C)C(=O)c1ccccc1S2	78
Cn1nc(C2CCCN(c3ncccc3C(N)=O)C2)n(-c2ccccc2)c1=O (centres undefined)	1
O=c1c(O)c(-c2ccc(O)c(O)c2)oc2cc(O)cc(O)c12	-78*!
CC(C)n1c(SCC(=O)O)nc2ccccc21	29
O=C(O)CC1CC(c2ccccc2)=NO1 (centres undefined)	7
CCN1CCN(C(=O)c2ccc(N3CCC(NCCc4ccc(C(F)(F)F)cc4)CC3)cc2)CC1	-4
CC(C)(C)c1ccc2[nH]c3c(c2c1)CCCC3=O	-84*
CC1(C)CC(=O)c2c(C(F)(F)F)nn(-c3ccc(C(N)=O)c(NC4CCC(O)CC4)c3)c2C1 (centres undefined)	-77*
Cc1ccc(C(=O)N2CCC3(CCC(COCC4CC4)N3C)CC2)cc1 (centres undefined)	-3
COc1cc(CN2CC3(CCN(C(=O)Nc4c(C)noc4C)CC3)c3c(n(C)c4cc(OC)ccc34)[C@@H]2CO)cc(OC)c1	285
COCCOC(=O)c1sc2ncn(CC(=O)NCc3ccco3)c(=O)c2c1C	30
CCC(=O)Nc1cccc(Oc2nc(Nc3ccc(N4CCN(C)CC4)cc3OC)ncc2Cl)c1	-19
COC(=O)Nc1nc2ccc(-c3n[nH]c(=O)c4ccccc34)cc2[nH]1	-102*
CCc1ccc(Nc2nc(C(=O)NCc3ccc(C)cc3)nc3ccccc23)cc1	-12
c1ccc2c(c1)CC1(CCCC1)n1c-2cc2nc3ccccc3nc21	-63
COc1ccc(S(=O)(=O)Nc2ccc3c(c2)C(=O)N([C@H](C)CO)C[C@H](C)[C@@H](CN(C)Cc2ccc(C(F)(F)F)cc2)OCCCC[C@@H](C)O3)cc1	-91*
CCCc1c(C(=O)OCC)cnn1-c1ncc(C(=O)OC)c(C(F)(F)F)n1	-19
O=C(Nc1ccc2c(c1)OCCO2)c1csc(-c2cccc3c2CCO3)n1	51
COc1ccc(CNc2nc(-c3nnc(-c4cccc(Cl)c4)o3)nc3ccccc23)cc1	-67
SMILES	Tg IFNy HTS
COc1ccccc1CN(CCN(C)C)C(=O)C1CC(=O)Nc2ccccc21 (centres undefined)	21
COc1ccccc1C(=O)NCCc1csc(-c2ccc(F)cc2)n1	-93*
Cc1ccc(CC(=O)N2CCC3(CC2)NC(=O)c2cc(F)ccc2N3C)cc1	42
COc1cccc(CN2C[C@@H]3CCN(C(=O)C4CCC4)CC[C@H]3S2(=O)=O)c1	-91*
Cc1ccc(Cn2c(-c3ccc(F)cc3)c(-c3ccc(F)cc3)nnc2=O)cc1	-83*
CCC(C)N(Cc1ccc(S(=O)(=O)NC)cc1)Cc1ccsc1 (centres undefined)	-6
O=C(NC1CCCC1)N[C@@H]1C=C[C@@H](CC(=O)N2CCOCC2)O[C@H]1CO	13
CCOc1ccccc1CNC(=O)c1nc(N2CCOCC2)c2ccccc2n1	-66
O=C(NC1CCCCCC1)C1CC(=O)N(CCc2c[nH]c3ccc(Cl)cc23)C1 (centres undefined)	48
O=C(c1cc2cccnc2n(Cc2ccc(F)cc2)c1=O)N1CCN(Cc2ccccc2)CC1	-30
CCN(Cc1cccc(C(=O)Nc2cnn(C)c2)c1)Cc1nc(C)no1	6
COc1ccc(CCNc2cnn(-c3ccccc3)c(=O)c2Cl)cc1OC	-83*
Nc1ncnc2c1ncn2[C@H]1CC[C@@H](CO)O1	11
CC(C)Oc1ccc(C2NC(=O)c3ccccc3O2)cc1 (centres undefined)	-98*
Cc1ccccc1-c1nc(Cn2ccn3nc(-c4cccs4)cc3c2=O)c(C)o1	119
Cc1cc(C)cc(C(=O)NCCc2sc(-c3ccc(F)cc3)nc2C)c1	-77*
CC(C)Oc1ccc(CNC(=O)c2nc(N3CCOCC3)c3ccccc3n2)cc1	-79*
CCc1nc(SCC(=O)N[C@@H]2C[C@H]2c2ccccc2)n[nH]1	9
CCc1cc(-c2cccc(NC(C)=O)c2)nc(N2CCOCC2)n1	-26
COc1cc(-c2nc3ccccc3n2C)cc(OC)c1OC	2
COc1ccc(CNC(=O)Cn2c(=O)cc(-c3nc(C4CC4)no3)c3ccccc32)cc1	14
O=S(=O)(c1ccc(F)cc1)N1C[C@@H]2[C@H](c3ccccc31)[C@@H](CO)N2Cc1ccccc1Cl	-3
COc1ccc(OCC(=O)NCCc2csc(-c3ccc(F)cc3)n2)cc1	51
CCC(C(=O)N1CCC(c2cc(C(F)(F)F)n3ncnc3n2)CC1)c1ccccc1 (centres undefined)	2
C[C@@H]1CN([C@@H](C)CO)C(=O)c2cc(NS(=O)(=O)c3cn(C)cn3)ccc2O[C@@H](C)CCCCO[C@@H]1CN(C)C(=O)Nc1ccc(C(F)(F)F)cc1	45
